Screening results from PubChem.
Hits are enriched below; roughly 8.1% of the tested compounds scored in any of these assays.
KB-V1 cytotox: KB-V1 MDR subline cytotoxicity | KB-V1 MDR cells viability, CellTiter-Glo, 72 h | Potency, µM (titrated, usually from 46.1 µM), usual class: cytotoxic | 400,000 tested, 3.4% active | AID 1347076; further: on the % scale 0 is the no-effect control and ±100 the full control effect; nearly all actives have a fitted effect of over 60% in size
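Cytotoxicity via CellTiter-Glo luminescence after 72 h compound exposure at 37 degrees C. Cells: drug-selected KB-V1 line, DMEM phenol-red free plus 10% FBS. Compounds tested at multiple concentrations; normalized data fitted to concentration-effect curves.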
SW480 rereplic: inducers of DNA re-replication in SW480 colon cancer cells; 340,000 tested, 1.8% active; Potency, µM (top dose mostly 46.1 µM), inactives show at the top dose re-replication activation, actives largely listed as activators; AID 624297; SW480 DNA re-replication, Hoechst DNA content imaging, 48 h; further: % of control where 0% means no effect; nearly all actives have a fitted effect of over 55% in size
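Cells (250 per well) received 23 nL compound or DMSO by pin tool and were kept 48 hr at 37 C, 5% CO2. Nuclei were then stained with Hoechst for 40 min and scanned for DNA content.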
ELG1 DNA repair: ELG1-dependent DNA repair inhibition. HEK293T ELG1-luciferase reporter, luminescence, 16 h; DNA damage induced by 5-fluorouridine. Potency, µM (highest dose often 46.1 µM), without a hit: top-dose activity change, negative = inhibition, actives largely listed as inhibitors. 330,000 tested, 2.3% active. AID 504467; further: on the % scale 0 is the no-effect control and ±100 the full control effect; nearly all actives have a fitted effect of over 55% in size
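5-Fluorouridine DNA damage + compound/DMSO, 2,000 cells/well, 16 h, 37 °C/5% CO2. ONE-Glo, 30 min RT, luminescence. Readout = decrease in reporter signal.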
KB-3-1 cytotox: kills parental KB-3-1 adenocarcinoma cells; AID 1347075; Potency, µM (titrated, usually from 46.1 µM), usual class: cytotoxic; KB-3-1 viability, CellTiter-Glo ATP luminescence, 72 h; 400,000 tested, 1.4% active; further: on the % scale 0 is the no-effect control and ±100 the full control effect; nearly all actives have a fitted effect of over 60% in size
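Viability of parental KB-3-1 cells, measured by CellTiter-Glo luminescence, followed a 72 h incubation at 37 °C with pinned compounds in phenol-red-free DMEM containing 10% FBS.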
MCF10A rerep: induces DNA re-replication in MCF 10a normal breast cells. MCF 10A DNA re-replication, Hoechst nuclear intensity, 48 h. Potency, µM (doses to about 46.1 µM), without a hit: top-dose activity, positive = re-replication, actives largely listed as activators. 350,000 tested, 2.9% active. AID 624296; further: % of control where 0% means no effect; nearly all actives have a fitted effect of over 50% in size
* hit, by the source's call. The call rests on the fitted dose curve; in most records, active means well fitted curve in the direction sought with a large enough effect; inconclusive means small, poorly fitted or top-dose-only effect, or another doubt; inactive means no such curve, though single readings can be large; an effect the other way counts as inactive or inconclusive. Potency means the concentration at half of the fitted maximal effect.

For CC1=CC2=NCC(O)CN2C=C1 (stereo not given) the results were KB-V1 cytotox inactive, SW480 rereplic -8.3%, ELG1 DNA repair 5.7%, KB-3-1 cytotox inactive and MCF10A rerep 2.3%.
Screening O=C(Nc1cccc(Cl)c1)OCCOCCOC(=O)Nc1cccc(Cl)c1 returned KB-V1 cytotox inactive, SW480 rereplic 2.1%, KB-3-1 cytotox inconclusive and MCF10A rerep 20.6µM*.
Cc1ccc(C(C)C)c(OCc2ccc(-c3nnco3)cc2)c1 was read as KB-V1 cytotox inactive, SW480 rereplic 9.2%, ELG1 DNA repair inconclusive, KB-3-1 cytotox inactive and MCF10A rerep 23.1µM*.
`O=C(O)c1ccc(N/N=C/C=C/c2ccccc2)cc1` gave KB-V1 cytotox inactive, SW480 rereplic -4.9%, ELG1 DNA repair inconclusive, KB-3-1 cytotox inactive and MCF10A rerep 14.6µM*.
CN(C)[C@@H]1C(=O)C(C(N)=O)=C(O)[C@]2(O)C(=O)C3=C(O)c4c(O)ccc(Cl)c4[C@H](O)[C@H]3C[C@@H]12 was read as SW480 rereplic -1.2% and MCF10A rerep -2.8%.
Screening NC(=O)[C@@H]1CCCN1C(=O)c1cc(COc2ccc3c(c2)CCCC3)on1 returned KB-V1 cytotox inactive, SW480 rereplic 0.8%, ELG1 DNA repair inconclusive, KB-3-1 cytotox inactive and MCF10A rerep 3.8%.
For O=C(NC1CCCCC1)C(c1ccccc1)N(C(=O)c1cccs1)c1ccc2c(c1)OCO2 (stereo not given) the results were KB-V1 cytotox inconclusive, SW480 rereplic 1.3µM*, ELG1 DNA repair 4.0%, KB-3-1 cytotox inactive and MCF10A rerep -5.9%.
Screening Cc1cc(C)c(C)c(C(=O)CSc2nnc(-c3ccc4[nH]c(C)c(C)c4c3)o2)c1C returned KB-V1 cytotox inconclusive, SW480 rereplic inconclusive, ELG1 DNA repair 16.4µM*, KB-3-1 cytotox inactive and MCF10A rerep 13µM*.
For Cc1cnc(NC(=O)c2ccc3c(c2)OCCO3)s1 the results were KB-V1 cytotox inconclusive, SW480 rereplic 4.11µM*, ELG1 DNA repair inconclusive, KB-3-1 cytotox 5.8µM* and MCF10A rerep 2.91µM*.
For C=CCNC(=O)/C(C#N)=C/c1c(N2CC(C)OC(C)C2)nc2ccccn2c1=O (stereo not given) the results were KB-V1 cytotox inactive, SW480 rereplic 16.4µM*, ELG1 DNA repair -3.5%, KB-3-1 cytotox inactive and MCF10A rerep inconclusive.
`CCc1cccc(NC(=O)Cn2c(=O)c3cccn3c3ccccc32)c1` gave KB-V1 cytotox inactive, SW480 rereplic 3.0%, ELG1 DNA repair 24.4%, KB-3-1 cytotox inactive and MCF10A rerep 18.4µM*.
Screening CCCCC(=O)N(c1ccc2oc(C)c(C(C)=O)c2c1)S(=O)(=O)c1ccc(F)cc1C returned KB-V1 cytotox inactive and KB-3-1 cytotox inactive.
For CC1=C(C(=O)OCC(C)C)C2(O)C(=O)c3ccccc3C2(O)N1 (stereo not given) the results were KB-V1 cytotox inactive, SW480 rereplic -4.7%, ELG1 DNA repair 1.4%, KB-3-1 cytotox inactive and MCF10A rerep 5.9%.
For Cc1ccc(C(=O)COc2nc(C)cc(C)c2C#N)cc1 the results were KB-V1 cytotox 10.3µM*, SW480 rereplic inconclusive, ELG1 DNA repair -3.0%, KB-3-1 cytotox inactive and MCF10A rerep inconclusive.
Screening FC(F)(F)COc1cc(-c2nnc(SCc3ccccc3)n2Cc2ccco2)cc(OCC(F)(F)F)n1 returned KB-V1 cytotox inactive, SW480 rereplic -1.7%, ELG1 DNA repair 18.3µM*, KB-3-1 cytotox inactive and MCF10A rerep 0.2%.
`Fc1ccccc1N1CCN(c2cnc3ccccc3n2)CC1` gave KB-V1 cytotox inconclusive, SW480 rereplic -6.1%, KB-3-1 cytotox inactive and MCF10A rerep inconclusive.
`Cc1cccc(N2CCN(C(=O)c3ccncc3)CC2)c1C` gave KB-V1 cytotox 5.8µM*, SW480 rereplic 11.6µM*, ELG1 DNA repair inconclusive, KB-3-1 cytotox 10.3µM* and MCF10A rerep inconclusive.
`Cc1c(Cl)c([N+](=O)[O-])nn1CCCC(=O)Nc1c(Cl)cccc1Cl` gave KB-V1 cytotox 7.31µM*, SW480 rereplic -7.4%, ELG1 DNA repair 0.1%, KB-3-1 cytotox inactive and MCF10A rerep 13.3%.
Screening CCC1(C)Cc2ccccc2-c2nc(NCCCO)n(-c3ccccc3)c(=O)c21 (stereo not given) returned KB-V1 cytotox inconclusive, SW480 rereplic -0.5%, ELG1 DNA repair -16.9%, KB-3-1 cytotox inconclusive and MCF10A rerep inconclusive.
`CCOc1cc(N2CCOCC2)c(OCC)cc1NC(=O)c1ccc(OCc2c(C)noc2C)c(OC)c1` gave KB-V1 cytotox inconclusive, SW480 rereplic -2.2%, ELG1 DNA repair 5.8µM*, KB-3-1 cytotox inactive and MCF10A rerep 0.3%.
For CN(C)CCN(C(=O)CCc1ccccc1)c1nc2c(F)cc(F)cc2s1 the results were KB-V1 cytotox inactive, SW480 rereplic -3.2%, ELG1 DNA repair -10.4%, KB-3-1 cytotox inactive and MCF10A rerep -2.9%.
COC(=O)c1sccc1NC(=S)Nc1ccc(F)cc1 was read as KB-V1 cytotox inactive, SW480 rereplic -1.9%, ELG1 DNA repair -2.6%, KB-3-1 cytotox inactive and MCF10A rerep -2.3%.
`Cc1ccc(S(=O)(=O)/C(C#N)=C/c2c(N3CC(C)OC(C)C3)nc3ccccn3c2=O)cc1` (stereo not given) gave KB-V1 cytotox inactive, SW480 rereplic 2.3%, ELG1 DNA repair -7.6%, KB-3-1 cytotox inactive and MCF10A rerep 5.7%.
Screening O=C(N/N=C/c1ccccc1C(F)(F)F)c1ccc(O)cc1 returned KB-V1 cytotox inactive, SW480 rereplic -5.4%, ELG1 DNA repair inconclusive, KB-3-1 cytotox inactive and MCF10A rerep -1.0%.
For Clc1ccc(COn2nnc3ccccc32)c(Cl)c1 the results were KB-V1 cytotox inactive, SW480 rereplic 4.7%, KB-3-1 cytotox inactive and MCF10A rerep 23.1µM*.
Screening CCOc1ccc(CCNC(=O)CS(=O)(=O)Cc2nc(-c3ccccc3F)oc2C)cc1 returned KB-V1 cytotox inconclusive, SW480 rereplic -1.9%, ELG1 DNA repair -13.2%, KB-3-1 cytotox inactive and MCF10A rerep -1.7%.
For CCC(CC)c1nnc(NC(=O)c2ccc([N+](=O)[O-])cc2)s1 the results were KB-V1 cytotox 20.6µM*, SW480 rereplic -5.4%, ELG1 DNA repair 3.8%, KB-3-1 cytotox inactive and MCF10A rerep -1.3%.
Screening O=C(N/N=C/c1ccc(Cl)cc1)c1sccc1OCc1ccc(F)cc1 returned KB-V1 cytotox 1.3µM*, SW480 rereplic 9.2µM*, ELG1 DNA repair inconclusive, KB-3-1 cytotox 1.46µM* and MCF10A rerep 1.64µM*.
`O=c1c2sc3ccccc3c2n(Cc2ccccc2F)c(=O)n1-c1ccccc1Cl` gave KB-V1 cytotox inactive and KB-3-1 cytotox inactive.
